A selection: hits, their analogues and other compounds. The true share with any hit is near 7.2%.
Tau fil binding: tau filament binding. P10636. 71,000 tested, 2% active. Potency, µM (titrated, usually from 57.1 µM), inactives show at the highest dose activity change, negative = inhibition. AID 596. recombinant tau filaments, thioflavin S fluorescence, 15 h; filaments grown with octadecylsulfate alongside compound;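 also: % is scaled to controls: 0 for no effect and ±100 for the full control effect; actives lower thioflavin S fluorescence by blocking filaments or displacing dye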
Target sequence (P10636 whole entry, looked up): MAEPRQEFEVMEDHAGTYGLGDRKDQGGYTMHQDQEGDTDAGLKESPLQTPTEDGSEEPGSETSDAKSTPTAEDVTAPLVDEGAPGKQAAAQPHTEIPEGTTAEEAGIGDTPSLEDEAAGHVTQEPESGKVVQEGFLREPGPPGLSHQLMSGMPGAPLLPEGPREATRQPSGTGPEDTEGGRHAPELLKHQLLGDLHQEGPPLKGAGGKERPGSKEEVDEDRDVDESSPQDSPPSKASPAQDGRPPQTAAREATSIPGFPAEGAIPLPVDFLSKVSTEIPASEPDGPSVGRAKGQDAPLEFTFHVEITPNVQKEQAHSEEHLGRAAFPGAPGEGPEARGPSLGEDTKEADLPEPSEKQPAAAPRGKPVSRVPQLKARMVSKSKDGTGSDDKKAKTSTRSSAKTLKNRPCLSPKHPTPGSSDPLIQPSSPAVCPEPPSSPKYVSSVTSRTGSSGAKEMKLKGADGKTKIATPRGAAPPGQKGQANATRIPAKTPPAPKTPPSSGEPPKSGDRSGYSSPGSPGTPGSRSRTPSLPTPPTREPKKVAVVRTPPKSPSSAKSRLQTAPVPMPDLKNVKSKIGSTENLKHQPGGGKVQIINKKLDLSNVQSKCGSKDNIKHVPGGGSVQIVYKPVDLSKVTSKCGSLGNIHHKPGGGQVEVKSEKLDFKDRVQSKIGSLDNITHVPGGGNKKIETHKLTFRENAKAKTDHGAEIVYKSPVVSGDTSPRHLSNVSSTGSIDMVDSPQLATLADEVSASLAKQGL
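Quantitative HTS: thioflavine S signal from ODS-induced tau filaments, excited at 450 nm, emission 510 nm. Conditions: 1 uM tau, 30 uM ODS, 15 h at 37 C, pH 7.4.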
PK Bst: pyruvate kinase (B. stearothermophilus) modulation; purified pyruvate kinase, luminescence ATP production; ribose 5-phosphate activator present at AC10; Potency, µM; 51,000 tested, 1.2% active; in the data active = potency below about 11 µM; inconclusive = mostly about 12 µM to 25 µM;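 the screen sought inhibitors and activators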;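 also: scaled between full activation by ribose 5 phosphate and full inhibition by luteolin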
TSHR agonist: agonists of human thyroid stimulating hormone receptor | AID 926 | P16473 | Potency, µM (titrated, usually from 57.1 µM), for inactives: top-dose activation, hits mostly activators | HEK293-CNG-TSHR cells (CNG channel as cAMP sensor), membrane potential dye, cAMP | 73,000 tested, 0.48% active; active = well fitted activation curve with a large enough effect in the main read-out, with a control signal flat, not every such curve was filed as active; inconclusive = small, poorly fitted or top-dose-only effect, or a change in a side signal; inactive = no such curve, though single readings can be large or run the other way; % of control where 0% means no effect;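 also: the control signal comes from parental cells without the receptor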
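cAMP rise detected as CNG-channel membrane depolarization by fluorescent dye (emission 590 nm), 30 min after compound, following 60 min dye loading containing 100 uM RO 20-1724 at room temperature. Cells: TSHR/CNG HEK 293, with parental CNG HEK 293 as control.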
FLuc inh: blocks Photinus pyralis firefly luciferase activity. AID 411. P08659. 72,000 tested, 2.2% active. purified firefly luciferase, luminescence, 8 min. Potency, µM (top dose mostly 57.1 µM), for the others: at the top dose activity change, negative = inhibition, hits mostly inhibitors; also: % is scaled to controls: 0 for no effect and ±100 for the full control effect; nearly all actives have a fitted effect of over 40% in size
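Inhibition of light generation by firefly luciferase from ATP and luciferin was profiled with concentration-response curves per sample, ATP held at 10 uM within the enzyme's linear range. Plates were read by luminescence after an 8-minute ambient incubation.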
HEK293 cAMP cs: parental HEK293 cAMP activation (counter-screen); 73,000 tested, 2.5% active; AID 938; parental HEK293 CNG cAMP sensor, membrane potential fluorescence; Potency, µM (doses to about 57.1 µM), inactives show at the highest dose activation, hits mostly activators; also: % of control where 0% means no effect; nearly all actives have a fitted effect of over 55% in size
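Parental HEK 293 cells stably expressing a modified CNG channel (no TSHR) report cAMP rise as membrane depolarization. Membrane potential dye with 100 uM RO 20-1724 was loaded for 60 min at room temperature, then compound added for 30 min; fluorescence read at 590 nm.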
ERK AVP inh: inhibitors of vasopressin-stimulated ERK signaling pathway; AID 995; HEK293-V1b, vasopressin-stimulated pERK AlphaScreen; Potency, µM (series often up to 57.5 µM), without a hit: top-dose activity, negative = inhibition, actives largely listed as inhibitors; 72,000 tested, 0.99% active; also: % is scaled to controls: 0 for no effect and ±100 for the full control effect; nearly all actives have a fitted effect of over 55% in size
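Phosphorylated ERK1/2 detected via AlphaScreen bead proximity in lysates of V1b-expressing HEK293 cells given 25 nM vasopressin for 5 min after 30 min compound exposure (37 °C). AC50 from Hill equation; basal DMSO 0%, vasopressin 100%.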
* marks the source's active call; other numbers are inactive results; i = inactive; ? = inconclusive; . = no result given; ! = a repeat was not active; [ ] = dose if it differs, or a comment. Unless noted, calls follow the shape of the dose curve; as a rule, active = well fitted curve in the direction sought with a large enough effect; inconclusive = small, poorly fitted or top-dose-only effect, or another doubt; inactive = no such curve, though single readings can be large; an effect the other way counts as inactive or inconclusive. Potency is read from the fitted curve at half-maximal effect.

SMILES	Tau fil binding	PK Bst	TSHR agonist	FLuc inh	HEK293 cAMP cs	ERK AVP inh
O=C(CSc1nc2ccccc2o1)c1cc2ccccc2oc1=O	25µM*	>57	.	-3%	6%	?
O=C(c1cc(C(F)(F)F)cc(C(F)(F)F)c1)N1CCC2(CCCN(c3ccccc3)C2)CC1	-21%	.	-3%	1%[11.4 µM]	8%	6%
O=C1CCCC2=C1C(c1ccco1)Nc1ccc3ccccc3c12 (stereo not given)	13µM*	.	-6%	-3%	2%	-27%
O=C(OCC1OC(OC(=O)c2cc(O)c(O)c(OC(=O)c3cc(O)c(O)c(O)c3)c2)[C@@H](OC(=O)c2cc(O)c(O)c(OC(=O)c3cc(O)c(O)c(O)c3)c2)C(OC(=O)c2cc(O)c(O)c(OC(=O)c3cc(O)c(O)c(O)c3)c2)C1OC(=O)c1cc(O)c(O)c(OC(=O)c2cc(O)c(O)c(O)c2)c1)c1cc(O)c(O)c(OC(=O)c2cc(O)c(O)c(O)c2)c1 (stereo not given in full)	.	.	.	.	.	13µM*
COc1ccc(COC(=O)N/N=C2/C[C@@H](O)[C@@H](O)[C@@H]3[C@@H]4C(=O)N(C(C)(C)C)C(=O)[C@H]4CC[C@H]23)cc1	.	.	0%[11.4 µM]	0%[11.4 µM]	2%[11.4 µM]	10%[11.5 µM]
CCOC(=O)Cc1nc2ccccc2[nH]1	-5%	>57	2%	-1%	-1%	3%
O=C(O)CCC(=O)Nc1ccc2ccccc2c1	6%[11.4 µM]	.	0%[11.4 µM]	0%[11.4 µM]	15%[11.4 µM]	-5%[11.5 µM]
NCCC[C@@H](CC(=O)N[C@@H]1CCNC[C@H]1C(=O)N[C@H](CC(=O)N[C@@H](CCC(=O)O)CC(=O)O)Cc1ccccc1)NC(=O)C[C@H](Cc1c[nH]c2ccccc12)NC(=O)[C@@H]1CNCC[C@H]1N	-11%	.	?	.	?	.
O=C(O)c1cc(N=Nc2ccc([N+](=O)[O-])cc2)ccc1O	32µM*!	.	-13%[11.4 µM]	-15%[11.4 µM]	-17%[11.4 µM]	-9%[11.5 µM]
Cc1nc(NC(C)C)c2oc3ccccc3c2n1	6%	>57	6%	-7%	4%	6%
COc1cc(C(Nc2ccccn2)c2ccc3ccc(C)nc3c2O)cc(OC)c1O (stereo not given)	13µM*	>57	3%	-15%	11%	26%
COc1ccc(NC(=O)N2CCCC3(CCN(C(=O)c4cc(C(F)(F)F)cc(C(F)(F)F)c4)CC3)C2)cc1	-11%	.	?	2%[11.4 µM]	?	1%
CCOC(=O)Cc1csc(NC(=O)c2ccc(Br)s2)n1	10%	.	?	-5%	?	-21%
CC(C)C[C@H]1C(=O)N2CCC[C@@H]2[C@]2(O)O[C@](NC(=O)[C@@H]3C=C4c5cccc6[nH]c(Br)c(c56)C[C@H]4N(C)C3)(C(C)C)C(=O)N12	32µM*	.	0%	-10%	-16%	-21%
COc1ccc(CN(C(=O)CN2C(=O)COc3ccccc32)C2CCCC2)c(OC)c1	2%	>57	?	0%	20µM*	-3%
COc1cccc(-c2nnc(SCc3ccc(C#N)cc3)n2Cc2ccco2)c1	5%	>57	?	0%	6.3µM*	-15%
Cc1cccc(Cn2c(=O)n(Cc3ccco3)c(=O)c3ccccc32)c1	23%	>57	?	-2%	?	-2%
COc1ccc(NC(=O)c2cc(-c3ccc(C)o3)nc3ccccc23)cc1OC	48%	3.7*	?	2.5µM*	25µM*	-16%
COc1ccccc1N1CCN(CCn2c(=O)[nH]c3c([nH]c4ccccc43)c2=O)CC1	40µM*	.	-4%	1%	0%	8%
CC1=CC(=C2C(=O)c3ccccc3C2=O)C=C(C)N1C	-18%	.	11%	16µM*	7%	26%
Fc1ccccc1-c1nc(-c2ccccc2)no1	-4%	5.8*	4%	6.3µM*	6%	34%
Oc1[nH]c2ccccc2c1C=Nc1ccc2c(c1)OCO2	.	.	-13%	.	-14%	.
O=C(Nc1cnc2ccccc2c1)c1cccnc1	-17%	.	6%	-28%	10%	-14%
CCCCNC(=O)[C@@H]1Cc2ccccc2N1C(=O)[C@H](N)CC	?	.	1%	2%	5%	10%
CCOc1ccc2[nH]c(=O)c(C(c3nnnn3C3CCCCC3)N3CCN(C)CC3)cc2c1 (stereo not given)	-7%	>57	3%	0%	8%	-10%
SMILES	Tau fil binding	PK Bst	TSHR agonist	FLuc inh	HEK293 cAMP cs	ERK AVP inh
CCOc1ccc(NC(=O)c2ccccc2OC)cc1	-3%	i	23%	3.2µM*	23%	?
CC[C@@]1(O)CC2CN(CCc3c([nH]c4ccccc34)[C@](C(=O)OC)(c3cc4c(cc3OC)N(C)C3[C@@](O)(C(=O)OC)C(OC(C)=O)[C@]5(CC)C=CCN6CC[C@@]43C65)C2)C1 (stereo not given in full)	.	.	.	.	.	12%
CC(=O)OC1CC(OC(C)=O)[C@]2(C)C(CC(OC(C)=O)[C@@]3(C)C4=CC(=O)OC(c5ccoc5)[C@]4(C)CCC32)C1(C)C (stereo not given in full)	.	.	.	.	.	-24%
N#C/C(=C/c1ccc(N2CCCCCC2)o1)c1ccc(F)cc1	?	.	-10%	-25%	-4%	25µM*
COc1ccc(C(=O)N2CCC3(CCN(Cc4ccc(C#N)cc4)CC3)CC2)cc1	7%	.	?	1%[11.4 µM]	?	-3%
CC(C)(Oc1ccc([C@@H]2CC2(Cl)Cl)cc1)C(=O)O	-14%[25.6 µM]	.	?	1%[25.5 µM]	?	-10%[25.7 µM]
COc1cccc(-c2nc(NCc3cnc(C)cn3)c3ccccc3n2)c1	-5%	.	9%	-4%[2.29 µM]	-2%	-12%
C=CCSCC=C	.	.	.	.	.	24%
CCCCC(c1nnnn1CCOC)N1CCN(c2cccc(OC)c2)CC1 (stereo not given)	13µM*	>57	?	-2%	?	-14%
COc1cc(/C=C\C(=O)CC(=O)/C=C\c2ccc(O)c(OC)c2)ccc1O	252%	.	?	-16%[11.4 µM]	-36%	.
Cc1cccc(CNc2ncnc3ccc(-c4ccccc4C#N)cc23)c1	9%	.	?	1%[2.29 µM]	25µM*	-20%
CCCn1c(NC(=O)c2ccccc2)nc2ccccc21	20%	>57	?	-46%	?	12%
CC(=O)c1ccc(N2CCN(C(=O)c3cc(-c4ccc5c(c4)OCO5)nc4ccccc34)CC2)cc1	129%	.	20%	7.9µM*	18%	-17%
c1ccc(-c2ccc(OCCOCCn3cncn3)cc2)cc1	59%	.	-5%	13µM*	19%	-15%
CCCCC(CC)COC(=O)COc1ccc(Cl)cc1Cl (stereo not given)	5%	.	9%	.	19%	57%
CC(=O)N1CCN(c2ccc(Oc3nc(-c4ccccc4)nc4ccccc34)cc2)CC1	5%	>57	25µM*	2%	-1%	12%
CCOc1ccc(NC(=O)c2ccccc2O)cc1	0%	2.5*	8%	1.3µM*	-4%	-12%
COC(=O)[C@@]1(Cc2ccc(F)cc2)[C@H]2c3cc(C(=O)N(C)C)n(CCO)c3C[C@H]2CN1C(=O)c1ccccc1	11%	.	-4%	.	11%	-18%
COc1ccc(Oc2ncc3ncc(=O)n(Cc4cccs4)c3n2)cc1	-17%	.	?	0%[11.4 µM]	?	-7%
CCOc1cccc(-c2nnc3sc(COc4ccc(Cl)cc4)nn23)c1	34%	>57	?	2%	16µM*	-4%
O=C(c1ccco1)N1CCN(C(=O)c2cc(-c3ccccn3)nc3ccc(Cl)cc23)CC1	10µM*	i	9%	-11%	12%	-27%
Oc1ccc(Br)cc1-c1nc2cnccn2c1NC1CCCC1	33%	>57	.	0%	-2%	32µM*
Cn1c(C(=O)Nc2ccc3c(c2)OCO3)cc2sccc21	13µM*	6.4*	-14%	7.9µM*	-14%	?
Cc1noc(C)c1C(=O)N1CCC2(CCN(C(=O)Nc3ccccc3)CC2)CC1	8%	.	2%	2%[11.4 µM]	-8%	5%
Cc1cc(C(=O)CSc2nnc(-c3cccc(F)c3)n2N)c(C)n1Cc1ccc2c(c1)OCO2	i	>57	?	0%	10µM*	-7%
CSCCC(Nc1ncnc2ccc(Br)cc12)C(=O)O (stereo not given)	6%	.	?	2%	2µM*	-17%
